From PubChem BioAssay (NCI) come the findings set out here.

Each structure is given as a SMILES string. Compounds without any hit were thinned out: in the full panel of roughly 83,000, 20% have a hit.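 The endpoint reported here, percent growth, reads 100 for growth as untreated, 0 for no net growth and -100 for all cells dead.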 Unmarked numbers belong to inactive results. Activity calls are given as the source filed them. The calls were made as follows: active = growth percent below 10; inactive = the rest.

Test systems include RPMI-8226 leukemia; OVCAR-8 ovarian; OVCAR-5 ovarian; SK-OV-3 ovarian; IGROV1 ovarian; OVCAR-3 ovarian; HS 578T breast; NCI/ADR-RES ovarian; T-47D breast; BT-549 breast; MDA-MB-435 melanoma; SW-620 colon; MCF7 breast; HCT-116 colon; HCC-2998 colon; KM12 colon.
What all share (assay): NCI-60 one-dose screen, 48 h (100 = growth as untreated, 0 = no growth, -100 = all killed)
Conditions in all cases: 10 µM unless noted

On to `O=c1cc(-c2cccnc2)oc2c1ccc1ccccc12`, for which the growth with RPMI-8226 leukemia is 80.2%; in the test on OVCAR-8 ovarian it was 87%; with OVCAR-5 ovarian, 76.2%; in the test with SK-OV-3 ovarian, 106%; in the test with IGROV1 ovarian, 84.8%; in the test with OVCAR-3 ovarian, 76.5%. Also, the growth with HS 578T breast was 66.5%; in the test on NCI/ADR-RES ovarian it was 75.3%; in the test on T-47D breast, 81.6%; in the test with BT-549 breast, 81.1%; with MDA-MB-435 melanoma, 67%; in the test on SW-620 colon, 81.5%. Further, the growth is 73.6% in the test with MCF7 breast, 55.7% with HCT-116 colon, 89.2% in the test on HCC-2998 colon and 95.8% in the test on KM12 colon.

For the compound `O=C(OC[C@H]1O[C@H](OC(=O)c2cc(O)c(O)c(OC(=O)c3cc(O)c(O)c(O)c3)c2)[C@H](OC(=O)c2cc(O)c(O)c(OC(=O)c3cc(O)c(O)c(O)c3)c2)[C@@H](OC(=O)c2cc(O)c(O)c(OC(=O)c3cc(O)c(O)c(O)c3)c2)[C@@H]1OC(=O)c1cc(O)c(O)c(OC(=O)c2cc(O)c(O)c(O)c2)c1)c1cc(O)c(O)c(OC(=O)c2cc(O)c(O)c(O)c2)c1`, the growth in the test with RPMI-8226 leukemia is 34.9%; in the test with OVCAR-8 ovarian it was 30.2%; in the test with OVCAR-5 ovarian, 48.3%; in the test with SK-OV-3 ovarian, 49.8%; in the test on IGROV1 ovarian, 29.8%; with OVCAR-3 ovarian, 13.8%. Also, the growth in the test on HS 578T breast is 66.1%; in the test with NCI/ADR-RES ovarian, 9.15% (active); with BT-549 breast, 47.4%; with MDA-MB-435 melanoma it was 8.23% (active); in the test with SW-620 colon, 47.5%; with HCT-116 colon, 11.5%. For the same compound, the growth in the test with HCC-2998 colon was 1.77% (active); in the test with KM12 colon it was 21.8%.

In the case of `O[C@@H]1Cc2ccc3ccccc3c2N[C@H](c2ccoc2)C1`, the growth was 103% in the test with RPMI-8226 leukemia; 101% in the test with OVCAR-8 ovarian; 100% with OVCAR-5 ovarian; 102% with SK-OV-3 ovarian; 109% in the test with IGROV1 ovarian; 115% in the test with OVCAR-3 ovarian. Moreover, the growth is 104% in the test on HS 578T breast; 103% in the test on NCI/ADR-RES ovarian; 93.8% in the test on T-47D breast; 106% in the test with BT-549 breast; 107% with MDA-MB-435 melanoma; 112% in the test on SW-620 colon. Further, the growth in the test with MCF7 breast is 94.5%; in the test on HCT-116 colon, 105%; in the test on HCC-2998 colon, 113%; in the test on KM12 colon, 106%.

`COC(=O)CC1=C(C)/C(=C/c2[nH]c(-c3ccc[nH]3)cc2OC)N=C1C`: the growth with RPMI-8226 leukemia is -55.3% (active); in the test with OVCAR-8 ovarian, 6.58% (active); in the test on OVCAR-5 ovarian it was 18.7%; in the test with SK-OV-3 ovarian, 20.2%; with IGROV1 ovarian it was 11.3%; in the test with OVCAR-3 ovarian it was -17.7% (active). Also, the growth with HS 578T breast is -14.9% (active); in the test on NCI/ADR-RES ovarian it was 5.14% (active); in the test on T-47D breast, 0.172% (active); with BT-549 breast, 22.3%; in the test on MDA-MB-435 melanoma it was -4.71% (active); in the test on SW-620 colon, 4.66% (active). In addition, the growth with MCF7 breast was -3.82% (active); in the test on HCT-116 colon, -33.6% (active); with HCC-2998 colon, 11.3%; in the test on KM12 colon, 10.2%.

For `CN=C(NC)N/N=C(C)\C=N\NC(=NC)NC`, the growth was 127% in the test with RPMI-8226 leukemia; 102% in the test with OVCAR-8 ovarian; 116% in the test with OVCAR-5 ovarian; 101% in the test on SK-OV-3 ovarian; 112% with IGROV1 ovarian; 107% with OVCAR-3 ovarian. The growth in the test on HS 578T breast was 102%; in the test with NCI/ADR-RES ovarian, 107%; in the test on T-47D breast, 109%; in the test on BT-549 breast, 110%; with MDA-MB-435 melanoma, 104%; with SW-620 colon, 99.5%. For the same compound, the growth in the test on MCF7 breast is 104%; in the test on HCT-116 colon, 105%; in the test with HCC-2998 colon it was 110%; in the test with KM12 colon it was 104%.

Take `OC(CCC(O)(c1ccccc1)c1ccccc1)(c1ccccc1)c1ccccc1`: the growth in the test with RPMI-8226 leukemia is 35.5%; in the test with OVCAR-8 ovarian, 84.7%; in the test with OVCAR-5 ovarian, 97.2%; with SK-OV-3 ovarian, 103%; with IGROV1 ovarian, 90.7%; in the test on HS 578T breast, 75.1%. Moreover, the growth in the test on NCI/ADR-RES ovarian is 68.9%; in the test on T-47D breast, 94.1%; in the test with BT-549 breast, 121%; in the test with MDA-MB-435 melanoma, 69.9%; in the test with SW-620 colon, 69.6%; with MCF7 breast, 87.3%. The growth in the test with HCT-116 colon is 80.5%; with HCC-2998 colon it was 83.4%; with KM12 colon it was 75%.

Turning to `COc1ccc(-c2cc(Cc3cccs3)c(=O)n(Cn3cncn3)n2)cc1`, the growth is 98.7% in the test on RPMI-8226 leukemia; 92.9% in the test with OVCAR-8 ovarian; 88% with OVCAR-5 ovarian; 103% in the test on SK-OV-3 ovarian; 122% with IGROV1 ovarian; 113% with OVCAR-3 ovarian. The growth was 106% with HS 578T breast; 101% in the test with NCI/ADR-RES ovarian; 93.9% in the test with T-47D breast; 109% with BT-549 breast; 106% in the test on MDA-MB-435 melanoma; 110% in the test with SW-620 colon. Also, the growth with MCF7 breast is 93.2%; in the test on HCT-116 colon it was 101%; in the test on HCC-2998 colon, 108%; in the test with KM12 colon, 108%.

Turning to `Cc1cc(C)c2c(c1)N1OC(C2)C[C@H]1/C=C/c1ccccc1` (some centres undefined), the growth in the test on RPMI-8226 leukemia is 94.9%; with OVCAR-8 ovarian, 102%; with OVCAR-5 ovarian, 99%; with SK-OV-3 ovarian it was 116%; with IGROV1 ovarian, 82.3%; with OVCAR-3 ovarian, 116%. Moreover, the growth with HS 578T breast is 122%; with NCI/ADR-RES ovarian it was 95.9%; in the test with T-47D breast it was 93.6%; in the test with BT-549 breast, 105%; with MDA-MB-435 melanoma, 87.2%; in the test on SW-620 colon, 108%. For the same compound, the growth with MCF7 breast is 88%; in the test with HCT-116 colon, 84.6%; in the test with KM12 colon, 107%.

Turning to `CCC[C@H](N[C@@H](C)C(=O)N1[C@H](C(=O)O)C[C@@H]2CCCC[C@@H]21)C(=O)OCC`, the growth with RPMI-8226 leukemia is 109%; with OVCAR-8 ovarian, 102%; with OVCAR-5 ovarian, 88.9%; in the test with SK-OV-3 ovarian it was 113%; with IGROV1 ovarian, 108%; with OVCAR-3 ovarian, 104%. Moreover, the growth with HS 578T breast was 98%; in the test on NCI/ADR-RES ovarian, 98.5%; with T-47D breast, 124%; with BT-549 breast, 113%; with MDA-MB-435 melanoma, 112%; in the test with SW-620 colon, 114%. For the same compound, the growth was 106% in the test with HCT-116 colon, 103% in the test on HCC-2998 colon and 104% in the test on KM12 colon.
